Experimental findings from ChEMBL document CHEMBL3988442, “University of Dundee, Small-Polar-MMV Screening Library” (2021) are described below.

Several values for one entry are separate records, joined by “and”; a condition that tells them apart may be missing. Equal entries are not always repeated. Hit rate of the full screen: of about 67,000 compounds, about 40 (0.06%) showed an effect of 50% or more. The entries come from a sample that favours strong results as a whole.

In the assay the target is T1, Coenzyme A biosynthesis bifunctional protein CoaBC (Mycobacterium tuberculosis (strain ATCC 25618 / H37Rv)) (UniProt P9WNZ1).
T1 sequence (whole entry): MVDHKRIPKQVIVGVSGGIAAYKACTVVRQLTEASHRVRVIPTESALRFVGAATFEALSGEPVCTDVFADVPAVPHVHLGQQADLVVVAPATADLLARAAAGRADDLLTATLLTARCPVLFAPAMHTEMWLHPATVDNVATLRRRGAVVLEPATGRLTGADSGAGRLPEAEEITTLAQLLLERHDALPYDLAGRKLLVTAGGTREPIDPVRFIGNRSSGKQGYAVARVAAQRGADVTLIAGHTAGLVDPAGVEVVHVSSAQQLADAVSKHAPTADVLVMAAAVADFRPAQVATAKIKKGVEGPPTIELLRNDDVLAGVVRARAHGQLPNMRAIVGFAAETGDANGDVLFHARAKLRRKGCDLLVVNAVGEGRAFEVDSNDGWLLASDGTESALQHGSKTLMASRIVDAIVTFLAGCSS
The assay is described as follows: Biomol Green assay for MtCoaBC inhibitor, OD650 read. The format is functional. Details: scale not given: in the data most compounds retested in dose-response had high values. The note with it: 30 µM.
Take `O=C(COC[C@@H]1CC[C@H]2[C@H](CCN2Cc2ccco2)O1)N1CCCC1`: the Percent Effect was 9.53%.
Turning to `CN(Cc1cnccn1)C(=O)[C@@]12CNC[C@@H]1CN(Cc1ccccc1)C2`, the Percent Effect is 2.15%.
The figure for `COCCC(Cc1cccc(Br)c1)C(N)=O` (centres undefined) is 4.72%.
The result for `C[C@H]1C[C@H]2CN(C(=O)c3ccncn3)CC[C@@H]2O1` reads 3.76%; that for `CCc1nc2n(n1)CC(NCc1cc(OC)c3c(c1)OCO3)CC2` (centres undefined), -7.88%.
The figure for `CN(C)C(C(=O)N1CCC(CCO)CC1)c1ccccc1F` (centres undefined) is 10.1%; for `c1ccc(CN2C[C@@H]3COC[C@]3(COCC3CCOCC3)C2)nc1` it is 9.51%.
Consider `Cc1cc(NC(=O)C2CCN(c3nnc(C)c(C)c3C#N)CC2)no1`, for which the Percent Effect is 2.42%.
Turning to `Cc1ccc(S(=O)(=O)NCCNC(=O)c2cncnc2C)cc1`, the Percent Effect was found to be 5.91%.
The result for `O=C(c1ccsc1)N1CCO[C@@H]2CN(Cc3cccs3)C[C@@H]2C1` reads -4.58%.
The figure for `CCN1C[C@H]2CCN(C(=O)NC)CC[C@H]2S1(=O)=O` is 8.02%; for `COCCC(=O)NC[C@H]1CC[C@H](C(c2ccccn2)N(C)C)CC1` (some centres undefined) it is -1.84%.
As to `Cc1cccc(CN2CC[C@H]3[C@H]2CCN3Cc2cnn(C)c2)n1`, the Percent Effect was determined as -4.59%.
As for `Cc1cccc(CN2CC[C@@H]3[C@@H]2CCN3C(=O)c2cnoc2C)n1`, the Percent Effect amounted to 8.49%.
With `Cn1cc(C(=O)N2CC[C@@]3(O)CCN(C4CCCCC4)C[C@H]3C2)cn1`, the Percent Effect stood at 0.467%.
On to `Cc1ccc(N2C[C@H]3CCC[C@@H](CN4CCOCC4)[C@H]3C2)nn1`, for which the Percent Effect is 4.17%.
The result for `Nc1cc(O)nc(CCNC(=O)CC[C@@H]2CCCN3CCCC[C@H]23)n1` reads -3.91%; that for `Cc1ccc(NS(=O)(=O)c2cnn(-c3ccccc3)c2)c(C(=O)O)c1`, 64.4% and 43.6%; that for `CN(Cc1ccco1)[C@@H]1CN(Cc2ccsc2)C[C@@H]2CCCO[C@@H]21`, 5.46%.
The figure for `CC(C)N(Cc1ccc(Cl)c(Cl)c1)C(=O)CCn1cncn1` is 5.9%; for `O=C(O)COc1ccc(CN2CCCC(Cc3cccnc3)C2)cc1` (centres undefined) it is 0.485%; for `O=C(c1ccc[nH]1)N1C[C@H]2CN(Cc3cccc(F)c3)C(=O)[C@H]2C1` it is 8.74%.
With `CC(C)CC(NC(=O)c1ccco1)c1nc2cccnc2n1C` (centres undefined), the Percent Effect amounted to -9.45%.
The result for `COc1ccc(-n2cc(CNC(=O)c3ccccn3)nn2)cc1` reads 6.21%; that for `CC(C)(C)N1CCCN(C(=O)c2csc(S(N)(=O)=O)c2)CC1`, -6.17%; that for `CC(C)NC(=O)[C@@]12CCO[C@@H]1CCN(Cc1ccc3c(c1)OCO3)C2`, -0.976%.
The figure for `Cc1cnn(CC2CCCN2Cc2nnc(Cc3ccccc3)o2)c1` (centres undefined) is 0.119%; for `CCS(=O)(=O)N1CC[C@H]2CO[C@H](CN(C)C)[C@H]2C1` it is -0.203%; for `O=C(NC1CC1)[C@@H]1CCO[C@@H]2CCN(C3CCCC3)C[C@H]21` it is 7.17%.
Consider `O=C(NC1CCC1)[C@@H]1C[C@@H]2CCN(Cc3ccncc3)C[C@H]2O1`, for which the Percent Effect came out at 4.7%.
For `Cc1cc(C(=O)NC2CCN(c3ncccc3C#N)CC2)no1`, the Percent Effect came out at -0.609%.
The result for `CCc1cnc(N2C[C@H]3CN(Cc4ccc(OC)cc4)C(=O)[C@H]3C2)nc1` reads -3.75%; that for `CC(C)N1[C@H](Cn2cncn2)C[C@@H]2CN(Cc3nccn3C)CC[C@@H]21`, 4.19%; that for `CC1CCN(C(=O)[C@@H]2CC[C@@H]3[C@@H](CCN3c3ncc(F)cn3)O2)CC1`, -4.84%.
As to `O=C1NCCO[C@H]2CN(C(=O)c3cccs3)CC[C@@H]12`, the Percent Effect was 2.96%.
In the case of `COCCC(=O)N1C[C@H]2CC[C@@H]1CN(C1Cc3ccccc3C1)C2`, the Percent Effect amounted to 2.15%.
For `CN1CCCCC1c1cncc(N2CCC(O)CC2)n1` (centres undefined), the Percent Effect was -0.526%.
The result for `CC1CCCN(C(=O)c2csc(S(N)(=O)=O)c2)CC1` (centres undefined) reads -0.441%.
The figure for `CN(Cc1ccccn1)C(=O)[C@H]1CO[C@H]2CCN(CC3CC3)C[C@H]2C1` is 1.98%; for `Cc1ccc(OCC(=O)N2CCN[C@H]3CS(=O)(=O)C[C@H]32)cn1` it is 12%.
As to `CC(C)CN1CC[C@@H]2[C@@H]1CCN2S(=O)(=O)c1cn(C)cn1`, the Percent Effect was 4.68%.
The result for `Fc1cccc(O[C@@H]2C[C@H]3CN(Cc4ccccn4)CCN3C2)c1` reads 0.483%; that for `CCO[C@H]1CN(C(=O)c2ccnnc2)[C@@H]2COC[C@H]12`, -7.56%; that for `Cc1ccsc1CN1C[C@@H]2COC[C@]2(CNC(=O)c2ccco2)C1`, 2.1%.
The figure for `Cc1cccc(C(=O)N2CCCC(c3noc(C)n3)C2)n1` (centres undefined) is -20.7%; for `COCC(=O)NC(CC(C)C)c1nc2cccnc2n1C` (centres undefined) it is -0.123%.
The figure for `CNC(=O)N1CC[C@@H]2CN(Cc3ccccc3)S(=O)(=O)[C@@H]2CC1` is 1.48%; for `Cc1cccc2c1nc(COCC(=O)O)n2-c1ccsc1` it is 5.35%.
In the case of `Cc1cccc(CN2C(=O)C[C@H]3[C@@H]2CCN3Cc2ccc(F)cc2)n1`, the Percent Effect was 9.41%.
The figure for `Cn1cc(CN2C[C@H]3CCC[C@@H](CNc4ncccn4)[C@H]3C2)cn1` is -2.24%.
The figure for `CO[C@@H]1CN(Cc2scnc2C)[C@@H]2CCCO[C@@H]21` is -51.5%.
The result for `CC(C)C(NC(=O)NCC1CC1)c1nnc2n1CCC2` (centres undefined) reads -0.508%.
For the compound `CS(=O)(=O)N1CC[C@H]2[C@H](C[C@@H](Cn3cncn3)N2CC2CC2)C1`, the Percent Effect stood at 5%.
For `CC(=O)c1cccc(NS(=O)(=O)c2cc(C)c(C(=O)O)s2)c1`, the Percent Effect came to -3%.
